From article PMC7826789 (International Journal of Molecular Sciences, 2021) come the findings set out here.

Among the test systems are CDKL3; CDKL5; CHEK1; CHEK2; CIT; CLK1; CLK2; CLK3; CLK4; CSF1R-autoinhibited; CSF1R; CSK; CSNK1A1L; CSNK1A1; CSNK1D; CSNK1E; CSNK1G1; CSNK1G2; CSNK1G3; CSNK2A1.
Common to all, as to conditions: Compound Concentration (nM):1000
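Further: KINOMEscan scanMAX binding as percent activity remaining versus control; lower means stronger binding.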

Take `C[C@@H](Oc1cc(-n2cnc3ccc(OC4CCN(C)CC4)cc32)sc1C(N)=O)c1ccccc1Cl` [GSK579289A]: the “Percent Control” value in the assay with CDKL3 is given as 100%; in the assay with CDKL5, 100%; with CHEK1 it was 90%; in the assay with CHEK2, 100%; with CIT, 78%; in the assay with CLK1, 62%. The “Percent Control” value amounted to 88% with CLK2; 87% in the assay with CLK3; 95% in the assay with CLK4; 73% with CSF1R-autoinhibited; 65% in the assay with CSF1R; 76% in the assay with CSK. For the same compound, the “Percent Control” value is 89% in the assay with CSNK1A1L; 77% with CSNK1A1; 80% in the assay with CSNK1D; 100% in the assay with CSNK1E; 83% in the assay with CSNK1G1; 80% in the assay with CSNK1G2. For the same compound, the “Percent Control” value with CSNK1G3 came out at 100%; in the assay with CSNK2A1 it was 55%.

For `O=C1Nc2ccc(C(=O)c3ccco3)cc2C1=Cc1cc(Cl)c(O)c(Cl)c1` [GW406108X], the “Percent Control” value came out at 100% in the assay on CDKL3; 100% in the assay on CDKL5; 100% in the assay on CHEK1; 42% in the assay on CHEK2; 89% in the assay on CIT; 3.3% in the assay with CLK1. Moreover, the “Percent Control” value in the assay with CLK2 worked out at 0.1%; in the assay with CLK3 it was 6.2%; in the assay with CLK4, 12%; in the assay with CSF1R-autoinhibited it was 61%; with CSF1R, 93%; with CSK it was 79%. Moreover, the “Percent Control” value was 100% in the assay on CSNK1A1L; 93% in the assay with CSNK1A1; 100% with CSNK1D; 100% with CSNK1E; 82% in the assay with CSNK1G1; 96% in the assay on CSNK1G2. Moreover, the “Percent Control” value with CSNK1G3 came to 100%; in the assay with CSNK2A1, 9.7%.

Take `CN1CCN(C(=O)c2ccc(NC(=O)Nc3ccc(N(C)c4ccnc(Nc5ccc(CS(C)(=O)=O)cc5)n4)cc3)cc2)CC1.Cl` [GW830263A]: the “Percent Control” value in the assay with CDKL3 was determined as 72%; with CDKL5, 100%; in the assay on CHEK1, 100%; in the assay with CHEK2, 68%; in the assay on CIT, 79%; in the assay with CLK1, 84%. Moreover, the “Percent Control” value with CLK2 came to 54%; with CLK3, 95%; in the assay with CLK4, 100%; with CSF1R-autoinhibited it was 8.8%; in the assay on CSF1R, 0%; in the assay on CSK it was 62%. Besides, the “Percent Control” value in the assay on CSNK1A1L is 100%; with CSNK1A1 it was 85%; in the assay on CSNK1D, 99%; with CSNK1E, 75%; with CSNK1G1 it was 100%; with CSNK1G2 it was 100%. Besides, the “Percent Control” value is given as 100% in the assay on CSNK1G3 and 83% with CSNK2A1.

As for `CCS(=O)(=O)c1ccc(OC)c(Nc2ncc(-c3cccc(OC)c3)o2)c1` [GW580509X], the “Percent Control” value in the assay on CDKL3 was determined as 100%; in the assay on CDKL5, 59%; with CHEK1 it was 100%; in the assay on CHEK2 it was 100%; with CIT, 100%; in the assay with CLK1, 6.9%. Moreover, the “Percent Control” value in the assay on CLK2 worked out at 3.9%; in the assay with CLK3 it was 71%; in the assay on CLK4 it was 15%; in the assay with CSF1R-autoinhibited, 43%; in the assay with CSF1R, 72%; in the assay on CSK, 90%. Also, the “Percent Control” value with CSNK1A1L was 100%; with CSNK1A1, 100%; in the assay on CSNK1D, 100%; in the assay on CSNK1E, 85%; in the assay with CSNK1G1, 99%; in the assay with CSNK1G2, 100%. The “Percent Control” value in the assay on CSNK1G3 was determined as 97%; in the assay with CSNK2A1, 21%.

Regarding `CN(C)c1cc2c(Nc3ccc4c(cnn4Cc4ccccc4)c3)ncnc2cn1` [GW282974X], the “Percent Control” value is on record as 100% with CDKL3; 40% with CDKL5; 85% with CHEK1; 2.9% in the assay with CHEK2; 79% in the assay on CIT; 75% in the assay with CLK1. Besides, the “Percent Control” value was determined as 86% with CLK2; 100% in the assay with CLK3; 100% in the assay on CLK4; 100% in the assay with CSF1R-autoinhibited; 100% with CSF1R; 23% with CSK. For the same compound, the “Percent Control” value is 84% with CSNK1A1L; 82% in the assay on CSNK1A1; 97% in the assay with CSNK1D; 85% in the assay with CSNK1E; 80% with CSNK1G1; 100% in the assay with CSNK1G2. Further, the “Percent Control” value amounted to 100% with CSNK1G3 and 82% with CSNK2A1.

On to `COc1cc(C)c(N(C)C(=O)CN(C)C)cc1Nc1nc(Nc2cccc(F)c2C(N)=O)c2cc[nH]c2n1` [GSK2219385], for which the “Percent Control” value in the assay on CDKL3 amounted to 100%; with CDKL5, 44%; in the assay with CHEK1, 92%; in the assay on CHEK2, 69%; in the assay on CIT, 100%; in the assay with CLK1 it was 54%. Moreover, the “Percent Control” value in the assay with CLK2 was 58%; in the assay on CLK3, 91%; in the assay on CLK4, 67%; in the assay on CSF1R-autoinhibited, 100%; in the assay with CSF1R, 100%; in the assay with CSK, 95%. The “Percent Control” value in the assay on CSNK1A1L is 67%; in the assay with CSNK1A1, 47%; in the assay on CSNK1D it was 23%; with CSNK1E, 23%; in the assay on CSNK1G1, 54%; in the assay with CSNK1G2, 11%. The “Percent Control” value with CSNK1G3 amounted to 28%; with CSNK2A1, 78%.

`Cl.O=S1CCN(Cc2ccc(-c3ccc4ncnc(Nc5ccc(OCc6ccccc6)c(F)c5)c4c3)o2)CC1` [GW576924A]: the “Percent Control” value with CDKL3 was 100%; in the assay with CDKL5 it was 60%; with CHEK1, 100%; with CHEK2, 99%; in the assay with CIT it was 100%; in the assay with CLK1 it was 100%. The “Percent Control” value in the assay on CLK2, with CLK3, in the assay with CLK4, in the assay with CSF1R-autoinhibited, with CSF1R and in the assay with CSK was 100% throughout. The “Percent Control” value in the assay on CSNK1A1L, with CSNK1A1, with CSNK1D, in the assay with CSNK1E, in the assay with CSNK1G1 and in the assay with CSNK1G2 was 100% each time. The “Percent Control” value came to 100% in the assay with CSNK1G3 and 84% with CSNK2A1.

For the compound `Cl.O=C(Nc1ccc(Oc2ccc3[nH]c(NC(=O)c4ccccc4)nc3c2)cc1)Nc1cc(C(F)(F)F)ccc1F` [GW709042A], the “Percent Control” value with CDKL3 turned out to be 96%; with CDKL5, 100%; in the assay with CHEK1 it was 96%; in the assay on CHEK2, 100%; in the assay with CIT, 0%; with CLK1 it was 44%. Moreover, the “Percent Control” value in the assay on CLK2 is reported as 100%; in the assay with CLK3, 100%; in the assay on CLK4, 79%; with CSF1R-autoinhibited, 79%; with CSF1R it was 6.1%; with CSK, 96%. Further, the “Percent Control” value in the assay with CSNK1A1L was 97%; in the assay with CSNK1A1 it was 100%; in the assay on CSNK1D, 87%; in the assay on CSNK1E, 83%; in the assay with CSNK1G1 it was 100%; with CSNK1G2, 100%. The “Percent Control” value with CSNK1G3 came to 100%; in the assay on CSNK2A1 it was 92%.

As to `Cl.O=C(O[C@H]1CN[C@H](C#Cc2cc3ncnc(Nc4ccc5c(cnn5Cc5ccccc5)c4)c3s2)C1)N1CCOCC1` [GSK200398A], the “Percent Control” value in the assay on CDKL3 is reported as 100%; with CDKL5, 40%; in the assay on CHEK1, 100%; with CHEK2, 24%; with CIT, 77%; in the assay on CLK1 it was 83%. The “Percent Control” value turned out to be 100% in the assay with CLK2; 90% in the assay with CLK3; 100% with CLK4; 87% with CSF1R-autoinhibited; 100% with CSF1R; 67% in the assay with CSK. The “Percent Control” value in the assay on CSNK1A1L was 92%; in the assay on CSNK1A1, 89%; in the assay on CSNK1D, 91%; in the assay on CSNK1E, 79%; in the assay on CSNK1G1, 92%; in the assay with CSNK1G2, 100%. The “Percent Control” value was 92% in the assay on CSNK1G3 and 75% with CSNK2A1.
